Screening data (PubChem BioAssay)
KDM5B inh: blocks human KDM5B histone demethylase activity | Q9UGL1 | KDM5B demethylase, FDH-coupled NADH fluorescence (FDH is formaldehyde dehydrogenase) | Potency, µM (highest dose often 57.7 µM), usual class: inhibitors | hit rate 2.6% among 220,000; active means well fitted inhibition curve with a large enough effect; further: nearly all actives have a fitted effect of over 70% in size
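Compound dilutions met 200 nM (final) KDM5BΔAP for 10 min at room temperature before substrate addition. The substrate mix held 12.5 µM H3K4me3 with cofactors 25 µM α-ketoglutarate and 50 µM Fe²⁺. NADH signal gain over 30 min defined activity.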
A number is an active result; 0 = inactive. This excerpt belongs to a sample that is enriched for hits.

SMILES | KDM5B inh
OCC1CN(c2ncccn2)CC12CCN(Cc1cc(Cl)ccc1F)CC2 (stereo not given) | 25µM
OCC1(Cc2ccccc2)CCCN(Cc2ccccc2-c2ccco2)C1 (stereo not given) | 0
CC(C)(C)C(=O)NCCSCc1ccsc1 | 0
O=C(Nc1cccc(F)c1)C1=NO[C@@H]2CN(c3ccccn3)C[C@H]12 | 0
O=C(NCCNC(=O)c1ccccc1Nc1ccccc1)c1ccccc1Nc1ccccc1 | 0
Cc1nc(N2CCC(C(=O)NCc3ccc4c(c3)OCO4)CC2)cc(C(F)(F)F)n1 | 0
COCC(=O)Nc1ccc(-c2noc([C@@H]3CCCN3Cc3ccc(F)cc3)n2)cn1 | 0
O=C(NCc1nnc2cc(-c3nc(C4CC4)no3)ccn12)c1c(F)cccc1F | 25µM
O=C(CSc1nnc(N2CCOCC2)n1-c1cccc(F)c1)Nc1ccc2c(c1)CCC2 | 0
Cc1nc2ccc(Cl)cc2cc1C(=O)N1CCN(C(C)C)CC1 | 0
Nc1cccc(OCCc2ccccn2)c1 | 0
CCOC(=O)CCCOc1cccn2c(=O)c(-c3cc(C)n(-c4cccc(C)c4)n3)c(C)nc12 | 28.2µM
COc1ccc(-c2cc(C[C@@H]3CC[C@H](O)[C@@H](CNCc4cccc(Cl)c4)O3)no2)cc1 | 0
Cc1cc(N2CCN(S(=O)(=O)c3ccc(Cl)c(Cl)c3)CC2)nc(C(C)C)n1 | 0
CCCn1c(SCc2ncc(-c3ccc(Cl)cc3)o2)n[nH]c1=O | 0
Cc1ccc(OC(=O)N2CCC(COc3ccc4c(cnn4CCC(=O)O)c3)CC2)cc1 | 0
O=C(CC1CCCC1)Nc1cnc(-c2cccnc2)nc1 | 0
Cc1ccc(C(=O)N/N=C/c2ccccc2)s1 | 0
COc1ccc(C(=O)NCc2nnnn2-c2ccc(C)c(C)c2)cc1 | 0
COc1ccccc1C(=O)N1CCc2cn(C)c3cccc(c23)C1 | 0
Cc1ccc(C)c(C(=O)N2CCCC(n3cc(-c4nc(C(C)C)no4)nn3)C2)c1 (stereo not given) | 0
NC1=NC(c2cccc(Oc3ccccc3)c2)n2c(nc3ccccc32)N1 (stereo not given) | 0
CC(OC(=O)c1cc(=O)[nH]c2ccccc12)C(=O)Nc1ccc(Cl)cc1 (stereo not given) | 0
OC1(CN2CCCCC2)CCN(Cc2ccc(F)c(Cl)c2)C1 (stereo not given) | 0
COc1ccc(C(=O)N2CCCN(c3cc(-c4ccccc4)[nH]n3)CC2)cc1F | 0
SMILES | KDM5B inh
COc1ccc2[nH]cc(CCNC(=O)c3cc(F)ccc3F)c2c1 | 0
N#C/C(=C/c1cccc(OCc2ccc(Cl)cc2)c1)c1nc2ccccc2s1 | 0
CN(Cc1ccc(F)c(F)c1)S(=O)(=O)c1ccc2c(c1)CCC2 | 0
Cc1ccc(C(=O)NCc2ccc(N3CCCC3)nc2)cc1F | 0
CCC1CCc2c(sc(NC(=O)CC(C)(C)C)c2C#N)C1 (stereo not given) | 0
CC(=O)Nc1ccc2nc(-c3ccccc3)oc2c1 | 0
CN(C(=O)c1csc(Cc2ccccc2)n1)C1CCCN(CCc2ccccc2)C1 (stereo not given) | 0
CN(Cc1nc2ccccc2n1C(F)F)S(=O)(=O)c1ccccc1Br | 0
CNC(=O)c1noc(CNC(=O)C(c2cccc(F)c2)N(C)C)n1 (stereo not given) | 0
Cc1ccc2c(C(=O)N3CCN(CC(C)C)CC3)cc(NC(=O)C3CCC3)cc2n1 | 22µM
O=C(NCc1cccs1)c1nc(-c2cccnc2)c2cnccn12 | 25µM
N#Cc1cccc(NC(=O)N2CCN(c3ncccc3Cl)CC2)c1 | 0
NC(=O)c1cccc(CN2CCC3(CC2)Cc2ccccc2N(C(=O)c2ccc(Cl)cc2)C3)c1 | 0
O=C(Nc1ccc2ncnc(N3CCCCC3)c2c1)c1cncc(Br)c1 | 28µM
CN(CC(=O)NC1CCCCNC1=O)Cc1ccccc1Cl (stereo not given) | 0
CC(C)(C)CC(=O)NCC(=O)C(C#N)c1ccc2ccccc2n1 (stereo not given) | 0
COC[C@@H]1CN(C(=O)c2cc(C)oc2C)C[C@H]1c1nc(C)no1 | 0
COc1ccc(-c2cc(C[C@H]3CNCC[C@H]3CC(=O)NCCN3CCOCC3)no2)cc1 | 0
COc1ccccc1C(=O)NCCn1ccn2nc(-c3cc(C)ccc3C)cc2c1=O | 0
O=C(Nc1ccc(F)cc1F)Nc1ccccc1C(=O)NCCN1CCNC1=O | 0
Cc1noc(C)c1-c1cc2cc(CO)oc2c(NCC2CCOCC2)n1 | 32µM
O=C(O)CCCC(=O)N1CCC(Cc2ccccc2)CC1 | 0
Cc1ccc(Nc2c3c(nc4ccccc24)CCC3)c(Br)c1 | 0
CNC(=O)c1ccc2c(c1)NC(C)(CCCCc1ccccc1)CO2 (stereo not given) | 32µM
Cc1cc(C)cc(C(=O)N2CCc3[nH]nc(C(=O)N(C)C)c3C2)c1 | 0
SMILES | KDM5B inh
Cc1ccc2ncn(Cc3ncc(-c4cccc(Cl)c4)o3)c(=O)c2c1 | 0
CN1CCN(c2cc(=O)c3ccnc(-c4ccnn4C)c3o2)CC1 | 40µM
Cn1c(=O)[nH]c(=O)c2c1nc(N1CCCCCC1)n2CCc1ccccc1 | 0
O=C(Nc1cccc(F)c1)C1(CCO)CC12CCOCC2 (stereo not given) | 0
Cc1cc(C2CCCN2Cc2coc(-c3cccc(Cl)c3)n2)on1 (stereo not given) | 0
Fc1ccc(C2Cn3nnc(-c4nc(-c5cccc(F)c5)no4)c3CO2)cc1 (stereo not given) | 0
Cc1nc(CN2CCN(C(=O)NCc3ccco3)CC2)cs1 | 0
CS(=O)(=O)N1CCCC(C(=O)Nc2ccccc2SC2CCCC2)C1 (stereo not given) | 0
O=C(c1ccccn1)N1CCC(Oc2cccnc2)C1 (stereo not given) | 0
COc1cccc(-c2nc(-c3c(C)noc3C)cc3c2cc(C)n3CCN(C)C)c1 | 40µM
COc1cccc(CN2CC[C@@H](CO)N(C)c3nc(C)ccc3C2)c1 | 35µM
N#Cc1ccc(NCc2cccc(NC(=O)C3CC3)c2)nc1 | 0
Cc1noc(C)c1-c1cc2cc(C(C)C)oc2c(NCc2cccnc2)n1 | 0
C=CCN(Cc1ccccc1F)C(=O)c1nn(CC)c(=O)c2ccccc12 | 0
Cc1cc(C)cc(C(=O)N2CCCC(n3cc(-c4noc(C)n4)nn3)C2)c1 (stereo not given) | 0
COC(=O)/C(C#N)=C\c1cn[nH]c1C(C)(C)C | 0
O=C(c1cccs1)N1CCN(c2nnc3ccccn23)CC1 | 22µM
COc1ccccc1C(=O)NCCc1c[nH]c2ccccc12 | 0
CCCc1nnc(C(=O)Nc2ccc(C(=O)N3CCOCC3)cc2)s1 | 0
Cc1ccc2c(C(=O)O)cc(NC(=O)C3CCC3)cc2n1 | 22µM
Cc1ccc(-c2ccc3nnc(CNC(=O)c4cccc(N(C)C)c4)n3n2)cc1 | 0
CCc1cccc(NC(=O)N2CCC(OC3CCN(Cc4ccccc4)CC3)CC2)c1 | 0
O=C(Cc1scnc1-c1cccs1)NCc1ccccc1F | 0
CCCCCn1nc(C(=O)NCc2ccc(Cl)cc2)c2ccccc2c1=O | 0
O=C(c1ccc(C(F)(F)F)cc1)N1CCC2(C1)C(=O)N(CCc1ccccc1)c1ccccc12 (stereo not given) | 0
CN1CCC2(C1)CN(CC1CCOCC1)c1ccc(C(=O)NCCCO)cc12 (stereo not given) | 35µM
